Each structure is given as a SMILES string. Active and inactive are the calls of the source. The calls were made as follows: active = hit-call score of the fitted dose curve at least 0.9, where 1 is the maximum; inactive = score below 0.9.

Among the data in PubChem BioAssay (EPA / NIEHS) are outcome and AC50 values, retold here.

A short description of this assay: ATG_RORE_CIS: Attagene CIS-FACTORIAL HepG2 Assay for human RAR-related Orphan Receptor Element (RORE) (AID 2282959). Particulars: HepG2 Attagene cis-factorial RORE reporter, mRNA; actives raise or lower the signal. Here is the method:
ATG_CIS is a cell-based, multiplexed-readout assay that uses HepG2, a human liver cell line, with measurements taken at 24 hours after chemical dosing in a 24-well plate.ATG_RORE_CIS is one of 52 assay component(s) measured or calculated from the ATG_CIS assay. It is designed to make measurements of mRNA induction, a form of inducible reporter, as detected with fluorescence intensity signals by Reverse transcription polymerase chain reaction (RT-PCR) and Capillary electrophoresis technology.Data from the assay component ATG_RORE_CIS was analyzed into 1 assay endpoint. This assay endpoint, ATG_RORE_CIS, was analyzed with bidirectional fitting relative to DMSO as the negative control and baseline of activity. Using a type of inducible reporter, measures of mRNA for gain or loss-of-signal activity can be used to understand the reporter gene at the transcription factor-level as they relate to the gene RORA and RORB and RORC. Furthermore, this assay endpoint can be referred to as a primary readout, because this assay has produced multiple assay endpoints where this one serves a reporter gene function. To generalize the intended target to other relatable targets, this assay endpoint is annotated to the nuclear receptor intended target family, where the subfamily is orphan.
Human liver HepG2 cells are transiently transfected with multiple reporter transcription units (MRTUs) in 6-well plates using FuGene 6 reagent (Roche; 3 ml FuGene/1 mg DNA). The MRTU constructs are regulated by a cis-regulating element (promoter). […] A major difference between the CIS and TRANS system is that in CIS activities of endogenous TFs are measured, whereas the TRANS assay evaluates changes in activities of exogenous, chimeric NR-Gal4 proteins. […] At the end of 24 hour incubation, total RNA was isolated using TriZol reagent (Invitrogen). The isolated RNA is then reverse-transcribed using oligo(dT) primer and Mo-MLV reverse transcriptase (Invitrogen) with DNAse I (Ambion) treatment for 30 min. The one-tenth of the produced cDNA was amplified by PCR using Taq DNA polymerase (Invitrogen) and two reporter sequence-specific primers. The PCR products were fluorescently labeled by primer extension with 6-arboxyfluorescein (6-FAM) 5'-labeled reporter sequence-specific primer (2 min at 95 C, 20 s at 68 C and 10 min at 72 C) and these products were digested with 5U of HpaI (New England Biolabs) for 2h at 37 C. The fragments were purified using Qiaquick PCR columns (Qiagen), analyzed on an ABI 3130xL genetic analyzer (Applied Biosystems) with peak positions identified by using a set of X-rhodamine (ROX)-labeled MapMarker1000 molecular weight standards (BioVentures). The raw capillary electrophoresis data was processed using Attagraph software (Attagene).
`Nc1ccc(N)cc1`: the outcome was inactive.

Turning to `O=C(CBr)c1ccc(O)cc1`, the result was inactive.

For orientation: AC50 means the concentration at which the activity in the assay is half-maximal. In the case of `C=CC(=O)OCC(COC(=O)C=C)(COC(=O)C=C)COC(=O)C=C`, the AC50 was 8.19 µM (active).

Take `CCOP(=O)(OCC)SCCSCC`: the result was inactive.

Turning to `Clc1cnc(Oc2ccc(Oc3ncc(Cl)cc3Cl)cc2)c(Cl)c1`, the molecule was classed as inactive.

Regarding `N#Cc1ccc(Cl)cc1`, the call was inactive.

`C=CCOC(F)(C(F)(F)F)C(F)(F)F`: the molecule was called inactive.

For the molecule `Brc1c(Br)c(Br)c(Oc2c(Br)c(Br)c(Br)c(Br)c2Br)c(Br)c1Br`, the molecule was called inactive.

In the case of `CC(=Cc1ccccc1)[N+](=O)[O-]`, the molecule was classed as inactive.

On to `C=CCc1ccccc1O`, for which the molecule was called inactive.

For `CC(C=O)Cc1ccc2c(c1)OCO2` (stereo not given), the molecule was called inactive.

Take `O=C(O)c1cc(I)cc(I)c1I`: the molecule was classed as inactive.

For `COC(F)(C(F)(F)C(F)(F)F)C(F)(C(F)(F)F)C(F)(F)F` (stereo not given), the molecule was called inactive.

With `CNC(=O)O/N=C/C(C)(C)S(C)(=O)=O`, the molecule was called inactive.

Take `Nc1nc(=S)[nH][nH]1`: the molecule was called inactive.

In the case of `CN(C)[C@@H]1C(=O)C(C(N)=O)=C(O)[C@@]2(O)C(=O)C3=C(O)c4c(O)ccc(Cl)c4[C@@](C)(O)[C@H]3C[C@@H]12`, the result was inactive.

As for `O=C(CCl)Nc1ccccc1`, the outcome was inactive.

Consider `Clc1cc(C(Cl)(Cl)Cl)cnc1Cl`, for which the call was inactive.

Turning to `OC[C@@H](O)[C@H]1O[C@@H]2O[C@H](C(Cl)(Cl)Cl)O[C@@H]2[C@H]1O`, the call was inactive.

As for `COCCl`, the call was inactive.

As to `CCCSP(=S)(OCC)Oc1ccc(Cl)cc1Cl` (stereo not given), the molecule was called inactive.

Consider `CCC[CH2][Sn]([CH2]CCC)([CH2]CCC)[CH2]CCC`, for which the result was inactive.

On to `O=C(O)COc1cc(Cl)c(Cl)cc1Cl`, for which the molecule was called inactive.

As to `Fc1cccc(Cl)c1CCl`, the molecule was classed as inactive.

Consider `Nc1ccc(-c2ccccc2)cc1`, for which the result was inactive.

For the molecule `Oc1ccc(Cc2ccc(O)cc2)cc1`, the molecule was classed as inactive.

As to `OC(Cc1ccccc1Cl)(Cn1[nH]cnc1=S)C1(Cl)CC1` (stereo not given), the outcome was inactive.

Take `CCOC(=O)C(SP(=S)(OC)OC)c1ccccc1` (stereo not given): the molecule was called inactive.

As to `C=C(C)[C@@H]1CC=C(C=O)CC1`, the outcome was inactive.

With `CCC[CH2][Sn]([Cl])([Cl])[CH2]CCC`, the AC50 was 0.584 µM (active).

With `CCCCCCCCCCCCBr`, the result was inactive.

Turning to `CCOC(=O)Cc1ccccc1`, the call was inactive.

Regarding `O=C=Nc1ccc(Cl)cc1`, the call was inactive.

For the molecule `C[As+](C)(C)CC(=O)[O-]`, the molecule was classed as inactive.

For the molecule `Cc1cc(C)cc(C)c1`, the outcome was inactive.

As for `O=C(Cl)OCCOCCOC(=O)Cl`, the molecule was classed as inactive.

With `CC(c1ccc(O)cc1)c1ccc(O)cc1`, the molecule was called inactive.

On to `COc1ccc([N+](=O)[O-])cc1O`, for which the call was inactive.

As to `CC(C)(c1ccc(O)c(-c2ccccc2)c1)c1ccc(O)c(-c2ccccc2)c1`, the molecule was called inactive.

For the molecule `O=c1oc2ccccc2c(O)c1C(CC(O)c1ccc(-c2ccc(Br)cc2)cc1)c1ccccc1` (stereo not given), the call was inactive.
